Results as given in PubChem BioAssay (Tox21).
Records with an inconclusive call do not appear. Entries that show only a call come without a potency. Activity calls are given as the source filed them. The call rests on the fitted dose curve; in most records, active means well fitted cell-killing curve with a large enough effect in the repeat runs; inconclusive means weak or mixed curves, or effect the other way; inactive means no such curve, though single readings can be large or run the other way.

assay: qHTS assay for small molecule activators of the heat shock response signaling pathway - cell viability counter screen (AID 743209); details: HSE-bla HeLa viability, CellTiter-Glo luminescence, 5 h; series mostly up to 62.6 µM; further: nearly all actives have a fitted effect of over 50% in size
Excerpt: U.S. Tox21 Program National Center for Advancing Translational Sciences [NCATS] NIH Chemical Genomics Center [NCGC] U.S. Environmental Protection Agency [EPA] National Institutes of Environmental Health Sciences [NIEHS] National Toxicology Program [NTP] U.S. Food and Drug Administration [FDA] Tox21 Assay Overview: Various chemicals, environmental and physiological stress conditions may lead to the activation of heat shock response/ unfolded protein response (HSR/UPR). There are three heat shock transcription factors (HSFs) (HSF-1, -2, and -4) mediating transcriptional regulation of the human HSR. To identify the compounds that activate HSR signaling, HSE-bla HeLa cell line (Invitrogen, Carlsbad, CA, USA) containing a beta-lactamase reporter gene under the control of the heat shock response elements was used to screen Tox21 10K compound library. The cytotoxicity of the Tox21 compound library against the HSE-bla HeLa cell line was tested in parallel by measuring the cell viability using CellTiter-Glo assay (Promega, Madison, WI) in the same wells.
Tox21 Assay Protocol Summary: The CellSensor HSE-bla HeLa cells (Invitrogen, Carlsbad, CA, USA) were dispensed at 1500 cells/6uL/well into 1536-well black wall/clear bottom plates using a Multidrop combi (Thermo Fisher Scientific, Waltham, MA) dispenser. After the assay plates were incubated at 37 C and 5% CO2 overnight, 23 nL of compounds dissolved in DMSO, positive controls or DMSO only was transferred to the assay plate by a Pintool station (Kalypsys, San Diego, CA). The plates were incubated at 37 C for 5 h. After 1 uL of LiveBLAzerTM B/G FRET substrate was added using a Flying Reagent Dispenser (FRD, Beckman Coulter, Indianapolis, IN, USA), the plates were incubated at room temperature for 2.5 h, and fluorescence intensity was measured by an Envision plate reader (PerkinElmer, Shelton, CT). For cell viability readout that measures cytotoxicity, 3 ul/well of CellTiter-Glo reagent was added into the assay plates using a FRD. After 30 min incubation at room temperature, the luminescence intensity in the plates was measured using a ViewLux (PerkinElmer) plate reader.

| Structure (SMILES) | Potency |
| --- | --- |
| Cc1ccc(S(=O)(=O)O)cc1C | inactive |
| CNC[C@H](O)c1ccc(O)c(O)c1 | inactive |
| C[C@]12CC[C@@H]3c4ccc(O)cc4CC[C@H]3[C@@H]1CC[C@@H]2O | inactive |
| C[C@]12CC[C@@H]3c4ccc(O)cc4CC[C@H]3[C@@H]1CC[C@H]2O | inactive |
| CCC/C=C/C=O | inactive |
| ClC/C=C/CCl | inactive |
| C=C[C@H]1CN2CC[C@H]1C[C@@H]2[C@@H](O)c1ccnc2ccc(OC)cc12 | inactive |
| O=S1(=O)CCCO1 | inactive |
| c1ccc2c(c1)ccc1cc3c(ccc4ccccc43)cc12 | inactive |
| CCCCCCCCCCCCO | inactive |
| Oc1c(Cl)ccc(Cl)c1Cl | inactive |
| Nc1ccc(O)c(N)c1 | inactive |
| OC[C@@H](O)[C@@H](O[C@@H]1O[C@H](CO)[C@H](O)[C@H](O)[C@H]1O)[C@H](O)[C@@H](O)CO | inactive |
| O=Cc1ccccc1C=O | inactive |
| O=C1CCc2ccccc2O1 | inactive |
| O=C1OC2(c3ccccc31)c1cc(I)c(O)c(I)c1Oc1c2cc(I)c(O)c1I | inactive |
| C=C[Si](OCCOC)(OCCOC)OCCOC | inactive |
| OC[C@H]1O[C@@H]2O[C@H]3[C@H](O)[C@@H](O)[C@@H](O[C@H]4[C@H](O)[C@@H](O)[C@@H](O[C@H]5[C@H](O)[C@@H](O)[C@@H](O[C@H]6[C@H](O)[C@@H](O)[C@@H](O[C@H]7[C@H](O)[C@@H](O)[C@@H](O[C@H]1[C@H](O)[C@H]2O)O[C@@H]7CO)O[C@@H]6CO)O[C@@H]5CO)O[C@@H]4CO)O[C@@H]3CO | inactive |
| Nc1ccc2c(O)cc(S(=O)(=O)O)cc2c1 | inactive |
| CC(=O)Oc1ccc(C(c2ccc(OC(C)=O)cc2)c2ccccn2)cc1 | inactive |

| Structure (SMILES) | Potency |
| --- | --- |
| CC1=CC(C)(C)Nc2ccccc21 | inactive |
| CCCN1C=CN(C)C1 | inactive |
| NCCN | inactive |
| NC[C@H](O)c1ccc(O)c(O)c1 | inactive |
| c1ccc2ncccc2c1 | inactive |
| CCCCCCCCCCC(CO)CCCCCCCC (stereo not given) | inactive |
| CCCCCC=O | inactive |
| CN(C)/N=N/c1nc[nH]c1C(N)=O | inactive |
| CC1(C)NC(=O)N(c2ccc([N+](=O)[O-])c(C(F)(F)F)c2)C1=O | inactive |
| Cc1cccc(Nc2ccccc2C(=O)O)c1C | inactive |
| O=[Se](O)O | inactive |
| C=CCNCC=C | inactive |
| CC1(C)C(C=C(Cl)Cl)C1C(=O)OCc1cccc(Oc2ccccc2)c1 (stereo not given) | inactive |
| C/C=C/C(=O)N(CC)c1ccccc1C | inactive |
| CC1(C)O[C@@H]2C[C@H]3[C@@H]4C[C@H](F)C5=CC(=O)C=C[C@]5(C)[C@@]4(F)[C@@H](O)C[C@]3(C)[C@]2(C(=O)CO)O1 | inactive |
| CN(C)C | inactive |
| O=C(O)CCCC(=O)O | inactive |
| COC(=O)C(C)Oc1ccc(Oc2ncc(C(F)(F)F)cc2Cl)cc1 (stereo not given) | inactive |
| Cc1ccc([N+](=O)[O-])c(C)c1 | inactive |
| CC(=O)OC(C)C | inactive |
